Screens: PubChem, several laboratories
Sampled rows, rich in hits. Any-hit rate of the full collection: about 2.8%.
zVAD death inh – blocks zVAD induced death of L929 cells. 220,000 compounds, 0.38% hits. viability rescue, % at 10 µM. AID 1377. L929 zVAD necroptosis rescue, ATP luminescence, 24 h; with zVAD 60 µM;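 active = activation, scaled between plate controls, above about 75%, limit read from the data; inactive = activation under that limit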;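 also: 0% = zVAD with DMSO and 100% = DMSO alone without zVAD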
TNF necrop inh – blocks TNF-alpha induced death of Jurkat FADD-/- cells; Jurkat FADD-/- TNF necroptosis rescue, ATP luminescence, 24 h; 0 = TNF only, 100 = no-TNF cells; activation (protection from cell death), % at 10 µM; 220,000 compounds, 0.068% hits;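 active = activation, meaning protection from cell death, of at least 50% relative to plate controls; inactive = activation below 50%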;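 also: necroptosis triggered by 40 ng/mL TNF-alpha added together with compound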
Mcl1 Noxa PPI – disrupts binding of human Mcl-1 to Noxa peptide; TR-FRET Mcl-1/Noxa peptide binding, 2 h; AID 1022; inhibition, % at 21.7 µM; Q07820; 220,000 compounds, 1.5% hits;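 active = compounds that cut the protein-peptide binding signal by more than 50% relative to plate controls in a single-dose test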;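 also: His-tagged Mcl-1 with rhodamine Noxa BH3 peptide and terbium anti-His antibody; 0% = Mcl-1 plus Noxa peptide wells and 100% = peptide-only wells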
Target sequence (Q07820 whole entry, looked up): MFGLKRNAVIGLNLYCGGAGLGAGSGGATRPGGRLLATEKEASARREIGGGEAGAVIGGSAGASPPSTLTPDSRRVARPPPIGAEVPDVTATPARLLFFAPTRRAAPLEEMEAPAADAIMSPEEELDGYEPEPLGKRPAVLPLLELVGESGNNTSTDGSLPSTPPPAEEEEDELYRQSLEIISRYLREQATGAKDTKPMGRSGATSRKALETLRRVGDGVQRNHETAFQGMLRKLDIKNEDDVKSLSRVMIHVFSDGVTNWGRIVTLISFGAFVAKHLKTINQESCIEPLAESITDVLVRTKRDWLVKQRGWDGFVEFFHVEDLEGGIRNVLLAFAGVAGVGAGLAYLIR
Mcl-1 Bim block – inhibitors of Bim-Mcl-1 interaction, human | inhibition, % at 10 µM | 190,000 compounds, 0.1% hits | Q07820 | Bead-based flow cytometry, Bim peptide-Mcl-1 binding; in the data active = inhibition above about 40%;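 also: 0% = no compound tracer wells and 100% = peptide blocker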
Calpain2 inh – blocks pig calpain II enzyme activity | 220,000 compounds, 0.37% hits | inhibition, % at 16 µM | purified calpain II, fluorogenic peptide substrate, 30 min | AID 1236;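 active = inhibition above about 50%, limit read from the data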
Mcl1 Bid PPI – disrupts binding of human Mcl-1 to Bid peptide; 220,000 compounds, 0.97% hits; Q07820; inhibition, % at 21.7 µM; TR-FRET Mcl-1/Bid-Dy647 peptide binding, 1536-well;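 active = compounds that cut the binding signal by more than half at the single screening dose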;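 also: His-tagged Mcl-1 with europium anti-His antibody binding Bid BH3 peptide; 0% = Mcl-1 plus peptide wells and 100% = peptide-only wells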
Active calls of the source: *; . = no result shown.

SMILES | zVAD death inh | TNF necrop inh | Mcl1 Noxa PPI | Mcl-1 Bim block | Calpain2 inh | Mcl1 Bid PPI
COc1cc(/C=C2/SC(=S)N(CC3CCCO3)C2=O)ccc1O (centres undefined) | -1.4 | -1.6 | 13.1 | -1.0 | 29.2 | 72.2*
Cc1ccc(NS(=O)(=O)c2cc(C(=O)NCCSc3ccc(C)cc3)ccc2C)cc1 | -0.2 | -10.0 | 2.2 | -2.0 | 16.6 | 0.1
COc1ccc(NC(=O)C2=C(C)NC(=O)NC2c2cccc(OC)c2OC)c(OC)c1 (centres undefined) | -1.3 | -1.1 | -11.6 | 43.0* | -60.5 | 0.1
Cc1ccc(-n2c(SCC(=O)NCCN3C(=O)CSC3=O)nnc2-c2ccccc2)cc1C | -0.8 | -0.2 | 10.8 | -6.0 | 15.8 | 51.5*
COc1ccc(C(=O)C2CCCN(Cc3cn[nH]c3-c3ccc(F)cc3)C2)cc1OC (centres undefined) | -0.6 | 2.2 | 4.7 | -4.0 | -51.6 | 95.8*
Cc1nnc(SCC(=O)Nc2nccs2)n(N)c1=O | 0.2 | 2.6 | -11.2 | -4.0 | 6.8 | 0.9
O=C(Nc1ccc(S(=O)(=O)Nc2nccs2)cc1)/C(=C/c1ccccc1Cl)NC(=O)c1ccccc1 | 1.0 | 2.0 | 93.6* | -12.0 | -45.3 | -68.4
COc1cccc(/C=C2/SC(=O)N(C)C2=O)c1OCc1ccc(C(=O)O)cc1 | 1.6 | 0.2 | 3.1 | 67.0* | -8.9 | -19.4
O=C(COc1ccc([N+](=O)[O-])cc1)NCc1cccnc1 | 0.4 | 1.6 | 13.8 | -1.0 | -0.9 | 2.5
Cc1onc(-c2ccc(Cl)cc2Cl)c1-c1csc(N/N=C/c2ccccc2Cl)n1 | -0.6 | -4.6 | -3.7 | . | -27.3 | -16.9
O=C(COC(=O)c1cc(Cl)ccc1[N+](=O)[O-])Nc1cccc2ccccc12 | 0.6 | 1.2 | -1.0 | -6.0 | 11.2 | -22.2
COc1cc(NS(=O)(=O)c2ccc(NC(=O)/C(=C/c3ccccc3Cl)NC(=O)c3ccccc3)cc2)nc(OC)n1 | 0.2 | 0.7 | 4.9 | 0.0 | -3.6 | -39.3
CCN1C(=O)/C(=C/C=C2\C=CN(CC)c3ccccc32)SC1=S | 1.3 | -10.5 | 63.6* | 6.0 | 7.8 | 49.4
O=C(N/N=C/c1ccncc1)c1cc2c(ccc3ccccc32)o1 | 3.2 | -3.9 | 21.9 | -5.0 | -37.0 | 10.1
O=S(=O)(Nc1cccc(-c2cn3ccsc3n2)c1)c1ccc(F)cc1 | 0.5 | 0.9 | 0.1 | -2.0 | -5.8 | 98.1*
CCn1c(SCC(=O)Nc2ccc3c(c2)c2ccccc2n3CC)nnc1-c1ccco1 | 1.4 | -1.4 | -8.1 | -6.0 | 5.8 | -18.4
COc1cccc(Oc2c(C)oc3c(CN4CCCC4)c(O)ccc3c2=O)c1 | 0.9 | 1.1 | -5.4 | . | -315.1 | 96.2*
Cc1cccc(OCC(=O)Nc2ccc3c(c2)OCO3)c1C | -0.3 | -1.7 | 10.9 | 0.0 | -16.4 | -23.1
O=C(CN1C(=O)COc2ccccc21)N1CCc2ccccc2C1 | 0.7 | -0.6 | -16.0 | -6.0 | 4.9 | -8.5
CC(=O)Oc1c(C(=O)c2nnc(C)o2)c(=O)n(C)c2ccccc12 | 1.1 | 0.0 | 8.6 | -4.0 | 8.9 | -0.6
COC(=O)CCCC(=O)N1CCCC(CNS(=O)(=O)c2ccc(OC)cc2)C1 (centres undefined) | 0.0 | 0.3 | 5.9 | 0.0 | 18.5 | -10.9
O=C(CSc1ccc2ccccc2n1)Nc1nsc(-c2ccc(Cl)cc2)n1 | 0.1 | -1.0 | 18.6 | -270.0 | -37.1 | 61.0*
O=C1N=c2ccccc2=C1c1sc(NS(=O)(=O)c2ccccc2)nc1O | 15.5 | 0.1 | 36.8 | -8.0 | -34.5 | -19.0
Cc1ccc(C(C)C)c(OCC(O)CN2CCN(CCO)CC2)c1 (centres undefined) | -1.5 | 0.9 | 32.3 | 1.0 | -18.6 | 53.0*
CN=c1scc(-c2ccccc2F)n1/N=C/c1ccc(O)c(O)c1O | -0.8 | -9.5 | 57.6* | -1.0 | -3.7 | -38.5
SMILES | zVAD death inh | TNF necrop inh | Mcl1 Noxa PPI | Mcl-1 Bim block | Calpain2 inh | Mcl1 Bid PPI
Cc1cc(C)n2nc3nc(N4CCCCC4)nc(-c4ccco4)c3c2n1 | . | . | 66.5* | 1.0 | -187.3 | -23.2
COc1cccc(/C=N/N2C(=O)CSC2=S)c1O | . | 1.2 | 21.8 | -5.0 | -11.9 | -38.8
CCOc1cc(/C=N/Nc2ccc(C(=O)O)cc2)ccc1OC(=O)c1ccccc1C | -0.7 | -0.1 | 56.3* | . | 81.5* | 4.9
CCN(CC)CCCN1C(=O)CSC1c1ccc([N+](=O)[O-])cc1 (centres undefined) | -1.0 | 1.4 | 18.1 | 0.0 | 2.2 | -20.8
O=C(COC(=O)c1ccncc1)c1ccc(Cl)c(Cl)c1 | 3.4 | -0.7 | 6.6 | -3.0 | -28.9 | -10.1
CC1CCN(Cc2c(O)ccc3c(=O)c(-c4nc5ccccc5s4)c(N)oc23)CC1 | 63.5 | 1.7 | 52.8* | 3.0 | -56.2 | 4.9
CCc1ccc(S(=O)(=O)Nc2cc(SCC(=O)O)c(O)c3ccccc23)cc1 | 19.3 | -8.9 | 55.7* | 4.0 | -0.5 | -29.4
CC(=O)Nc1ccc(S(=O)(=O)NCC2CCC(C(=O)NCCC3=CCCCC3)CC2)cc1 (centres undefined) | 0.0 | -0.7 | 9.7 | 2.0 | 52.4* | -9.0
COC(=O)CSc1[nH]c(=O)cc(C)c1C#N | 0.2 | -1.6 | 6.6 | -1.0 | -4.9 | -4.4
CN1C(=O)C2(C(C#N)=C(N)Oc3c2oc(CO)cc3=O)c2ccccc21 (centres undefined) | -0.3 | -1.6 | 5.6 | -3.0 | 8.3 | 1.3
CCN(CC)S(=O)(=O)c1ccc(C(=O)OCn2c(SC)nnc(C)c2=O)cc1 | 0.8 | -0.4 | -6.4 | -4.0 | -8.5 | -2.5
N=C1CCC(=N)c2c1c(O)c1ccccc1c2O | 1.4 | -11.9 | 76.3* | . | 23.6 | -14.8
CCn1cc(C2C(C(=O)Nc3cc(C)ccn3)=C(C)NC3=C2C(=O)CC(C)(C)C3)c(C)n1 (centres undefined) | 0.1 | 1.4 | 9.0 | -8.0 | -448.0 | -69.8
O=C(COc1ccc(Br)cc1CNC1CCCC1)Nc1ccccc1 | 0.9 | 4.8 | 1.7 | -1.0 | -2.6 | -31.9
Cc1nc(N2CCN(Cc3ccccc3)CC2)nc2c1C(=O)CC(C)C2 (centres undefined) | -0.1 | -5.9 | 29.4 | 0.0 | 68.4* | -16.1
NC(=O)c1ccc(N2CCN(c3ccc(O)cc3)CC2)c([N+](=O)[O-])c1 | -1.1 | -6.3 | 64.1* | 4.0 | -20.6 | -38.1
NS(=O)(=O)c1ccc(NC(=O)COC(=O)CCNC(=O)NC23CC4CC(CC(C4)C2)C3)cc1 | -0.7 | -0.2 | 20.2 | -1.0 | -2.1 | -30.2
CC(Sc1ncc(C(F)(F)F)cc1Cl)C(=O)NCC1CCCO1 (centres undefined) | -0.9 | 0.7 | 11.8 | -1.0 | -21.2 | -16.3
COc1cc(C(=O)NCCCc2nc3ccccc3n2Cc2cc(C)ccc2C)cc(OC)c1OC | -1.2 | 1.7 | 21.4 | -2.0 | -18.9 | 2.5
O=[N+]([O-])c1cccc(N/N=C/c2cccc3ccccc23)c1 | 0.2 | 1.1 | 58.6* | -2.0 | 29.5 | -12.6
